High-throughput results: PubChem BioAssay, University of Kansas High Throughput Screening Laboratory
mHTT-CaM PPI inh: inhibitors of human mutant huntingtin-calmodulin interaction; P42858; AlphaScreen His-mHTT/GST-CaM binding, luminescence; inhibition, % at 15 µM; 190,000 tested, 3.6% active; AID 1671202;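 also: 0% = both proteins with DMSO and 100% = one protein alone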
Pf apPOL block: Pf-apPOL DNA polymerase inhibition. 210,000 tested, 0.25% active. Recombinant Pf-apPOL, molecular beacon fluorescence, 1.5 h. inhibition, % at 10 µM
* hit, by the source's call; x = no result shown; ! = repeats disagree. Compounds with a hit are over-represented: about 3.5% of the library has one in this group of screens. Rule as the data show it: active = inhibition above about 50%; inactive = the rest.

SMILES | mHTT-CaM PPI inh | Pf apPOL block
O=C(C1CCCCC1)N1CCCC(c2ccnc(Nc3cccc(F)c3)n2)C1 (stereo unspecified) | 72* | -3
O=C(c1ccc2ccccc2n1)N1CCC2(CC1)NC(=O)N(Cc1ccccc1)C2=O | 13 | -1
CC(C)=CCOc1ccc2c(=O)c(-c3ccccc3)coc2c1 | -5 | -5
COc1ccc(-c2coc3c2c(C)cc2oc(=O)c4c(c23)CCC4)cc1 | 4 | 86*
Cc1cc(I)c2c(c1)C1C=CCC1C(C(=O)O)N2 (stereo unspecified) | 81* | -3
O=C(N1CCN(c2cccc(Cl)c2)CC1)C1(S(=O)(=O)c2ccc(Cl)cc2)CC1 | 13 | -5
CC1CCCCN1S(=O)(=O)c1ccc2[nH]c(=O)sc2c1 (stereo unspecified) | 4 | 3
O=C(Nc1ccccc1Cl)N1CCC2(CC1)Nc1cc(F)ccc1-n1cccc12 | 34 | -1
CC1(C)CC(=O)C2=C(C1)OC(N)=C(C#N)C2Cc1ccccc1 (stereo unspecified) | -2 | -1
O=C(c1ccc(F)cc1)N1CCCC(c2ccnc(Nc3cccc(F)c3)n2)C1 (stereo unspecified) | 81* | 0
CCc1ccc(C2CC(c3ccc(OC)c(OC)c3)=NN2C(=O)CCCC(=O)O)cc1 (stereo unspecified) | 15 | -9
Cc1ccc(NC(=O)N2CCn3cccc3C2Cc2ccccc2)cc1 (stereo unspecified) | 10 | -4
COc1cccc(C(=O)N2CCN=C2N2CCCC2)c1OC | -5 | -4
Cc1ccccc1C(=O)N1CCC2(C1)NCc1ccccc1NC2=NC(C)(C)C (stereo unspecified) | 28 | -4
Clc1cccc(CNc2cc3c(cc2Br)OCCO3)c1 | 88* | -4
COc1ccc(-c2cc3nc4c(c(=O)n3[nH]2)CCN(C(=O)NCc2ccco2)C4)cc1 | 13 | -4
O=C(c1ccccc1Cl)N1CCCC(c2nnc(-c3cccs3)o2)C1 (stereo unspecified) | -9 | -5
CN1CCN(c2ccc(-c3cccc(NC(=O)c4cccs4)c3)nn2)CC1 | -10 | 2
FC(F)(F)c1cccc(N=Cc2c(-c3ccccc3)nc3n2CCS3)c1 | x | -14
COc1ccc2[nH]cc(CCN3CC(C(=O)Nc4ccc(C)cc4C)CC3=O)c2c1 (stereo unspecified) | 12 | -3
NC(=O)c1oc2ccccc2c1NC(=O)c1ccc([N+](=O)[O-])s1 | -17 | -1
CCC1=Nc2cc(C(=O)NCCCN(CC)CC)ccc2Sc2ccc(C)cc21 | 3 | -15
CCCN(C)C(=O)c1ccc(-c2ccc(F)cc2)s1 | -9 | -6
CCn1nc(-c2ccccn2)nc2c(=O)n(C)c(=O)nc1-2 | 84* | 6
O=C(Nc1ccc(F)cc1)O[C@@H]1C[C@H]2C[C@@H]1[C@H]1CCCCN1C2 | -2 | -6
SMILES | mHTT-CaM PPI inh | Pf apPOL block
CCNC(=O)c1cncc(-c2csc3ccccc23)c1 | 8 | 8
c1cnc(-c2n[nH]c(C3CCCN(CC4CCCCC4)C3)n2)cn1 (stereo unspecified) | 54* | -8
O=C1CCCC(=O)N1c1ccc(N2CCCC(CO)C2)c([N+](=O)[O-])c1 (stereo unspecified) | 2 | -10
COc1ccccc1C1N(c2ccc(Cl)c(Cl)c2)C(=O)C2CCCN21 (stereo unspecified) | 100* | 0
Cc1ccc2[nH]c3c(c2c1)CN(C)CC3 | 3 | -2
Cc1c(C(=O)O)nnn1-c1ccc2c(c1)CCC2 | -3 | 4
O=C(c1ccc2c(c1)nc1n2CCN(C2CCCCC2)C1=O)N1CCCC1 | -4 | -2
O=S(=O)(NCCOc1ccc(F)cc1)c1ccc2ccccc2c1 | -9 | -12
Cc1ccc(C(=O)N2CCN(S(=O)(=O)c3ccc(C)cc3)C2c2ccc(N(C)C)cc2)cc1 (stereo unspecified) | 50* | 1
CCn1c(N2CCC(C(=O)Nc3cc(OC)c(OC)c(OC)c3)CC2)cc(=O)n(C)c1=O | 62* | 2
C=CCn1c(SCC(=O)NCc2ccccc2)nc2scc(-c3ccco3)c2c1=O | 34 | -2
CC(C(=O)NCc1ccccc1Cl)N1C(=O)CCCc2ccccc21 (stereo unspecified) | -2 | -5
CN1C(=O)C2CCCCN2c2ccc(C(=O)N3CCN(c4cccc(Cl)c4)CC3)cc21 (stereo unspecified) | 99* | 2
Cc1cccc(N2CCN(C(=O)c3ccc(Cl)cc3)CC2)c1C | -5 | -9
CC(=O)N(CN1C(=O)c2ccc([N+](=O)[O-])cc2C1=O)c1ccc(Oc2ccc(Cl)cc2)cc1 | 3 | 92*
O=c1[nH][nH]c(=O)n1-c1ccc2c(c1)OCO2 | -1 | x
Cn1c(=O)c(NCCCN2CCCc3ccccc32)nc2ccncc21 | 60* | 12
CCn1ncc(Br)c1C(=O)Nc1ccc(N(C)C)cc1 | 56* | -7
Cc1ccc(CNC(=O)N2CC(C)C(c3nc(-c4ccccc4)no3)C2)cc1 (stereo unspecified) | -1 | -2
COc1ccc(NC(=O)CN2C(=O)C(c3ccccc3)=NC23CCCCCC3)cc1 | 9 | -11
